Assay [1] relates to Wnt5a (protein binding on small-molecule microarray). The assay can be described thus: Wnt5a binders on small-molecule microarray, primary screen, biophysical, 635/667 nm fluorescence (AID 1142).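 Note: fluorescence read at 667 nm with signal to noise per printed feature.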 The following applies: 635 nm fluorescence, higher = more signal.
A short description of assay [2]: cell viability in Huh7 cells, primary screen, cytotoxicity control for HCV replication inhibitor project, CellTiter-Glo luminescence, basal, 48 h (AID 1143).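 Note: Huh7 hepatoma cells carrying a hepatitis C replication reporter with no stimulus; test concentration not given here.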 Particulars: Huh7 HCV replicon, higher = more signal, called active from +8 up or from −8 down. Background: Cellular ATP, detected with luciferase, serves as a proxy for viable cell number.
Assay [3] is described as follows: P. aeruginosa biofilm formation inhibitors, primary screen, PAO1 strain, BacTiter-Glo luminescence, LB-PBS (AID 1144). The following applies: 12 h, higher = more signal.
Assay [4] can be described thus: CREB reporter modulators without forskolin, primary screen, cell-based, PC12, CRE-LacZ reporter, unstimulated (AID 1145). Particulars: no forskolin, luminescence, 4.5 h, higher = more signal, called active from +8 up or from −8 down.
Assay [5] is described as follows: CREB reporter modulators under forskolin, primary screen, cell-based, PC12, CRE-LacZ reporter, forskolin-stimulated (AID 1146).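 Note: PC12 cells with 6xCRE LacZ reporter stimulated by forskolin 10 µM; beta-galactosidase reporter signal reflecting CREB driven transcription.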 The following applies: luminescence, 4.5 h, higher = more signal, called active from +8 up or from −8 down.
The target of assay [6] is Streptavidin (Streptomyces avidinii) (UniProt P22629). Description: streptavidin binders on small-molecule microarray, primary screen, artefact control for SMM compound annotation, biophysical, 635/667 nm fluorescence (AID 1147).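 Note: signal reflects streptavidin binding to arrayed compounds as a control protein.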 The following applies: streptavidin binding, higher = more signal.
Assay [7] is described as follows: small-molecule binders of probe aInhba, primary screen, biochemical, small-molecule microarray, 635/667 nm fluorescence (AID 1148).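 Note: score merges 667nm spot fluorescence with signal-to-noise for antibody binding to printed compounds.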 The following applies: higher = more signal.
Assay [8] deals with Torsin-1A (Homo sapiens) (UniProt O14656). Description: torsin A binders from cell lysate, primary screen, small-molecule microarray, wild-type, 635/667 nm (AID 1149). The following applies: COS7 hTOR1A-WT lysate, 635 nm fluorescence, higher = more signal.
Assay [9] has the same target. Description: small-molecule binders of mutant TOR1A in lysate, primary screen, cell lysate, small-molecule microarray, COS7 lysate, 635/667 nm fluorescence (AID 1150).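 Note: score pools 667 nm emission and signal to noise measuring lysate protein binding.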 Particulars: COS7 hTOR1A mutant lysate, 635 nm fluorescence, higher = more signal.
In assay [10] the test system is Sonic hedgehog protein (Shh). The assay can be described thus: small-molecule binders of Shh protein, primary screen, biochemical, small-molecule microarray, 635/667 nm fluorescence (AID 1151).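 Note: Shh protein binding to compounds spotted on small-molecule microarray slides; score combines spot fluorescence intensity with signal-to-noise across triplicate slides.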 Particulars: small-molecule microarray binding, 635 nm fluorescence; higher = more signal.
Assay [11] can be described thus: E. coli DRC41 culture turbidity changes, primary screen, E. coli filamentation inducer project, strain DRC41, OD650, 48 h (AID 1152).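 Note: E. coli MC1000 strain DRC41 lacking acrAB efflux pump and sulA.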 Particulars: E. coli DRC41 (acrAB sulA), higher = more signal, called active from +8 up or from −8 down.
A short description of assay [12]: small-molecule binders of probe aLefty1, primary screen, biochemical, small-molecule microarray, 635/667 nm fluorescence (AID 1153).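 Note: score merges spot fluorescence with signal-to-noise ratio from the scanned slide images.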 The following applies: higher = more signal.
Assay [13] in a line: PSAC antagonists in infected red cells, primary screen, cell-based, P. falciparum Indochina, OD700, 1 h (AID 1154). Particulars: P. falciparum Indochina infected RBC osmotic lysis, higher = more signal, called active from +8 up or from −8 down.
Assay [14] can be described thus: PSAC antagonists in infected red cells, primary screen, cell-based, P. falciparum Indochina, OD700, 2 h (AID 1155).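 Note: lysis reports solute entry through the parasite surface anion channel PSAC; channel blockers reduce lysis of infected cells.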 The following applies: P. falciparum Indochina infected erythrocytes, osmotic lysis OD700; higher = more signal, called active from +8 up or from −8 down.
The nature of assay [15]: osmotic lysis modulators in infected erythrocytes, primary screen, PSAC antagonist project, cell-based, P. falciparum Indochina, OD700, 3 h (AID 1156). The following applies: higher = more signal, called active from +8 up or from −8 down.
Assay [16] in a line: PSAC antagonists in infected red cells, primary screen, cell-based, P. falciparum Indochina, OD700, 18 h (AID 1157). Particulars: P. falciparum Indochina infected erythrocytes, osmotic lysis OD700, 18 h; higher = more signal, called active from +8 up or from −8 down.
Assay [17] in a line: modulators of S6 phosphorylation in cells, primary screen, cell-based, A549, cytoblot, luminescence, serum-stimulated (AID 1158).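 Note: serum-stimulated A549 lung adenocarcinoma cells; signal is phosphorylated S6 detected by cytoblot immunostaining with HRP secondary.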 The following applies: A549 phospho-S6 cytoblot, 5 h, higher = more signal.
The target of assay [18] is NADPH oxidase 2 (Homo sapiens) (UniProt P04839). Description: NOX2-dependent H2O2 signal modulators, primary screen, NOX inhibitor project, cell-based, HEK293-NOX2, PMA-stimulated, Amplex Red fluorescence (AID 1159). Note: test concentration not given here. Particulars: 45 min, higher = more signal, called active from +8 up or from −8 down.
Assay [19] concerns the target NADPH oxidase 4 (Homo sapiens) (UniProt Q9NPH5). Description: NOX4-dependent H2O2 signal modulators, primary screen, NOX inhibitor project, cell-based, HEK293-NOX4, tetracycline-induced, Amplex Red fluorescence (AID 1160). The following applies: 45 min, higher = more signal, called active from +8 up or from −8 down.
The target in assay [20] is NADPH oxidase 5 (Homo sapiens) (UniProt Q96PH1). The assay can be described thus: NOX5-dependent H2O2 signal modulators, primary screen, NOX inhibitor project, cell-based, HEK293-NOX5, Amplex Red fluorescence (AID 1161). Particulars: HEK293-NOX5, ionomycin, 45 min, higher = more signal.

The source made the active and inactive calls. Unless noted, the rule behind the calls is not given here.

Torsin-1A (Homo sapiens), sequence (O14656 whole entry, looked up): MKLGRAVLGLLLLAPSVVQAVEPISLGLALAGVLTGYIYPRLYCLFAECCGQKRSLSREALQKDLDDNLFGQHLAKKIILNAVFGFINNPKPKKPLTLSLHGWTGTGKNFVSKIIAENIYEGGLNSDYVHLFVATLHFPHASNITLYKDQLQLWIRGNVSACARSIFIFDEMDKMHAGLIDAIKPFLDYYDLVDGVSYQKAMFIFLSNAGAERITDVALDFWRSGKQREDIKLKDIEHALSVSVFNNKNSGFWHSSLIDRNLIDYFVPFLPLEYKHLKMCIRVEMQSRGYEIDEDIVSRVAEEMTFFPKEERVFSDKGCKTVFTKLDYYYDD
NADPH oxidase 4 (Homo sapiens), sequence (Q9NPH5 whole entry, looked up): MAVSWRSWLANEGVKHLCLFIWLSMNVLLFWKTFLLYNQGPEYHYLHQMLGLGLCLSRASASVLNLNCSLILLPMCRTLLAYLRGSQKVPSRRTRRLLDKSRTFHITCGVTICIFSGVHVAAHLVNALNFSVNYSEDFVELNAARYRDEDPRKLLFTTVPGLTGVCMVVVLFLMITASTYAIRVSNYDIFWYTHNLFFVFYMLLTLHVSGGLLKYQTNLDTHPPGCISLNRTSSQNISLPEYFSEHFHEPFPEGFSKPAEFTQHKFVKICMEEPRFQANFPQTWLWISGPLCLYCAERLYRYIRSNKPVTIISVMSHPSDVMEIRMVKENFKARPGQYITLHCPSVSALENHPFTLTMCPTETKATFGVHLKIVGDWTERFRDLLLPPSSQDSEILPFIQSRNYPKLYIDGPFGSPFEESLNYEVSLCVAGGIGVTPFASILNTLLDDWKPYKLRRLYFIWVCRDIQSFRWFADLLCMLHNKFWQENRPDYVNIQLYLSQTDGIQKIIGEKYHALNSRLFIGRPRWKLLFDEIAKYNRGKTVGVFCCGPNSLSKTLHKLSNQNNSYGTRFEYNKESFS
NADPH oxidase 5 (Homo sapiens), sequence (Q96PH1 whole entry, looked up): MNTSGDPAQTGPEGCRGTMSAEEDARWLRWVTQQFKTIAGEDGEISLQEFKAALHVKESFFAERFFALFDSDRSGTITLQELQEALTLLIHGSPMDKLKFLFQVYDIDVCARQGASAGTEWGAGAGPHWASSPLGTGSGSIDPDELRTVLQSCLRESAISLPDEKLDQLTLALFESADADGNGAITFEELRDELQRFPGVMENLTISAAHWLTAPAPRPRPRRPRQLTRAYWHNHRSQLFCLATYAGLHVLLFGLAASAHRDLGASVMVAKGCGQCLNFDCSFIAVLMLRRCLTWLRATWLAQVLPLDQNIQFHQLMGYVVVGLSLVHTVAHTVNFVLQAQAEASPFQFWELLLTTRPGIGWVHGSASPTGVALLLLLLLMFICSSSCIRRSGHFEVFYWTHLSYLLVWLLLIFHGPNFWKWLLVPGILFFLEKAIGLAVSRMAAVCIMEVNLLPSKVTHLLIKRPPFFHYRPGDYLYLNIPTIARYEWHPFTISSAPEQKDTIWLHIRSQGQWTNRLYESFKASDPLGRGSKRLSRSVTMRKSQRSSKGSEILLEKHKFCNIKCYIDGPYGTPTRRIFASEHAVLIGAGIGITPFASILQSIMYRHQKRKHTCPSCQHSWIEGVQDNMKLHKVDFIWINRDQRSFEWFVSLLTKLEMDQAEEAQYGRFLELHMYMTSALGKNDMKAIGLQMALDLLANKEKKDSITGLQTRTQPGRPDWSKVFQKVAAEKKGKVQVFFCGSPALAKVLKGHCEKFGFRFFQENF
Streptavidin (Streptomyces avidinii), sequence (P22629 whole entry, looked up): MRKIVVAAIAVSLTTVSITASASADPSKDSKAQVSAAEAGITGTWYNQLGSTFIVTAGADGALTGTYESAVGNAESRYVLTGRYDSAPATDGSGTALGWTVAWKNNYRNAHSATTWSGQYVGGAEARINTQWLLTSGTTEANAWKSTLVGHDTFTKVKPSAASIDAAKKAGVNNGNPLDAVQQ
NADPH oxidase 2 (Homo sapiens), sequence (P04839 whole entry, looked up): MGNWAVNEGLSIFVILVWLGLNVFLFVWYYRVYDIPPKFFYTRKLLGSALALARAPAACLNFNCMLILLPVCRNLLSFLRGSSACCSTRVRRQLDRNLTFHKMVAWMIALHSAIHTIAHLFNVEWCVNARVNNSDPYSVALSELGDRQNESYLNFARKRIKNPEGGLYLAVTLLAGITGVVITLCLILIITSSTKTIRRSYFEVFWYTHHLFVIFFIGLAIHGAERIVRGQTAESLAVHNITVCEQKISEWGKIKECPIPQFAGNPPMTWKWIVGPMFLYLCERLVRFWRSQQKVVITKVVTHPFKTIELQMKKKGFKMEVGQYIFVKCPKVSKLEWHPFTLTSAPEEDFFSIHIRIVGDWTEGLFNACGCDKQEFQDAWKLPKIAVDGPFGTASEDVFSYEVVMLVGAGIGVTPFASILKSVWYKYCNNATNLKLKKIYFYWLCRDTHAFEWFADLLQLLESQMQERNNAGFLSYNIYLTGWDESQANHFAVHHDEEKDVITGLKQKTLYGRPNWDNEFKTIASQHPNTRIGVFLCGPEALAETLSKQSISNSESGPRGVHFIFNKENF

Consider `NC(=O)N1C(=O)C2C(C1=O)C1C=C(CCCO)C2C(c2cccs2)N1Cc1cccc(OC(F)(F)F)c1` (stereo not given), for which the composite z-score in assay [1] is -0.0995; in [6], 0.035; in assay [7] it was -0.114; in assay [8] it was 0.726; in [9] it was 0.981; in [10], 1.4. In [12], this compound returned a composite z-score of 0.135. In addition, the z-score was -2.32 (inactive) in assay [2]; 0.818 (inactive) in assay [3]; 0.0704 (inactive) in assay [4]; -0.461 (inactive) in assay [5]; -0.19 (inactive) in assay [11]; 8.85 (active) in assay [13]. The z-score in assay [14] is 1.42 (inactive); in assay [15], -0.569 (inactive); in [16], 0.872 (inactive); in assay [17], 0.323; in assay [18] it was 2.15 (inactive); in [19] it was 0.0752 (inactive). The z-score in assay [20] was -1.12.

For the compound `CN1C(=O)C2C=CC(C(O)c3cccc4ccccc34)N(N3CCCCC3)C2C1=O` (stereo not given), the composite z-score in assay [1] is 0.156; in assay [6], 1.85; in assay [7] it was 0.0582; in [8], 0.613; in [9], 0.781; in assay [10] it was 0.169. Also, the composite z-score in assay [12] was -0.0798. The z-score in assay [2] is 0.64 (inactive); in [3] it was 0.32 (inactive); in [4], -0.136 (inactive); in assay [5], 0.0556 (inactive); in [11], -1.57 (inactive); in [13], 0.669 (inactive). Also, the z-score in assay [14] is 0.958 (inactive); in assay [15], -0.284 (inactive); in assay [16] it was 0.878 (inactive); in assay [17] it was -1.32; in assay [18], -0.671 (inactive); in assay [19], -1.97 (inactive). For the same compound, the z-score in assay [20] was -0.766.

In the case of `CC(C)OC(=O)C=C1C[C@@H](c2ccc(C(F)(F)F)cc2)O[C@@H](c2ccc(C(F)(F)F)cc2)O1`, the composite z-score in assay [1] is -0.1; in assay [6], -0.208; in assay [7], -0.157; in [8], 0.827; in assay [9], 0.483; in assay [10], -0.831. This compound showed a composite z-score in [12] of -0.0954. Further, the z-score in [2] is -3.23 (inactive); in [3], -1.17 (inactive); in assay [4], -0.723 (inactive); in assay [5], -0.163 (inactive); in assay [11], 0.609 (inactive); in [13] it was 2.79 (inactive). For the same compound, the z-score in assay [14] is -0.301 (inactive); in assay [15], -0.101 (inactive); in [16] it was -1.05 (inactive); in assay [17], 0.569; in assay [18], 0.283 (inactive); in assay [19], -0.175 (inactive). Moreover, the z-score in assay [20] was -0.0582.

On to `C[C@@H]1NC(=O)[C@@]23C(=O)N[C@@H](Cc4ccccc4)C2[C@H](C)[C@@]2(C)O[C@H]2C3/C=C/C/C=C\CNC(=O)[C@@H]2CCCN2C1=O` (stereo not given in full), for which the composite z-score in assay [1] was -0.0872; in [6], -0.591; in assay [7] it was -0.159; in assay [8], 0.271; in assay [9], -0.127; in assay [10], 0.44. The compound also had a composite z-score in [12] of -0.147. The z-score in [2] was -0.0642 (inactive); in [3] it was -0.426 (inactive); in [4], -0.687 (inactive); in [5], -0.226 (inactive); in assay [11] it was -0.906 (inactive); in assay [13], 0.518 (inactive). Moreover, the z-score in assay [14] is -0.0429 (inactive); in assay [15] it was -1.12 (inactive); in assay [16], -0.161 (inactive); in assay [17], 0.0613; in assay [18], -0.0487 (inactive); in assay [19], 0.581 (inactive). This compound also had a z-score in assay [20] of -2.64.

Regarding `O=C1NC(=O)C2C1C=CC(C(O)CCc1ccccc1)N2Nc1ccc(Cl)cc1Cl` (stereo not given), the composite z-score in [1] is 0.564; in assay [6] it was 0.209; in assay [7] it was -0.0581; in assay [8] it was 0.689; in [9], 1.36; in [10] it was -0.625. The composite z-score in assay [12] was -0.0162. Moreover, the z-score in [2] was -0.149 (inactive); in [3] it was 0.0136 (inactive); in [4], 0.243 (inactive); in assay [5], 0.0662 (inactive); in assay [11], -1.34 (inactive); in [13] it was 2.28 (inactive). Besides, the z-score was 1.31 (inactive) in assay [14]; 0.0675 (inactive) in assay [15]; 1.05 (inactive) in [16]; -1.01 in [17]; -0.22 (inactive) in [18]; -5.55 (inactive) in [19]. In assay [20], this compound came in with a z-score of -0.709.

For `C=CCC(OC(C)=O)[C@@H]1[C@@H](N(Cc2cccc3ccccc23)C(=O)Cc2ccc(F)cc2)c2cc(OCCCO)ccc2N1C(=O)c1ccc2ccccc2n1` (stereo not given in full), the composite z-score in assay [1] was 0.243; in assay [6] it was -0.0219; in assay [7] it was 0.0614; in assay [8], -0.149; in assay [9], -0.101; in [10], -0.0199. In [12], this compound returned a composite z-score of 0.0477. The z-score in assay [2] was 0.0889 (inactive); in assay [3], 0.0963 (inactive); in assay [4], 0.367 (inactive); in assay [5], 0.101 (inactive); in assay [11] it was 0.518 (inactive); in assay [13] it was 1.05 (inactive). Moreover, the z-score in assay [14] is 0.167 (inactive); in assay [15] it was -0.315 (inactive); in assay [16], 0.0897 (inactive); in [17] it was 0.103; in assay [18], -0.126 (inactive); in [19], 0.619 (inactive). For the same compound, the z-score in [20] was 1.94.

`O=C1O[C@H](c2ccccc2)[C@H](c2ccccc2)N2[C@H]1[C@@H](C(=O)Nc1nc3ccccc3s1)[C@]1(C(=O)Nc3ccccc31)[C@H]2c1ccc(OCCO)cc1`: the composite z-score in assay [1] is 0.433; in [6], 0.534; in [7] it was -0.113; in [8], 0.927; in assay [9] it was 1.2; in assay [10], 1.5. Further, the composite z-score in assay [12] was -0.0099. Also, the z-score in assay [2] is -2.91 (inactive); in assay [3] it was -0.538 (inactive); in assay [4], -0.0515 (inactive); in [5], -0.124 (inactive); in assay [11] it was -0.222 (inactive); in assay [13], 3.55 (inactive). Further, the z-score in assay [14] is 2.95 (inactive); in assay [15] it was 0.458 (inactive); in assay [16], 2.31 (inactive); in assay [17], -0.357; in [18], 0.499 (inactive); in assay [19], 0.4 (inactive). This compound yielded a z-score in [20] of 0.992.

As to `CO[C@H]1O[C@H](CO)[C@@H](OC(=O)Nc2ccc3c(c2)OCO3)[C@H](OC(=O)c2cc3ccccc3[nH]2)[C@H]1OC(=O)c1cc2ccccc2[nH]1`, the composite z-score in assay [1] was 0.0957; in assay [6] it was 0.483; in assay [7] it was -0.128; in assay [8], 0.103; in assay [9] it was -0.214; in assay [10] it was 0.458. The composite z-score in assay [12] was -0.0162. The z-score in [2] is -2.92 (inactive); in [3], -1.37 (inactive); in [4], 1.03 (inactive); in assay [5], -1.29 (inactive); in [11] it was 0.599 (inactive); in assay [13], 1.48 (inactive). The z-score was -0.354 (inactive) in assay [14]; -0.739 (inactive) in assay [15]; -0.536 (inactive) in [16]; 1.26 in assay [17]; -3.78 (inactive) in assay [18]; -1.95 (inactive) in [19]. For the same compound, the z-score in assay [20] is -3.47.
